# Laboratory results taken from PubChem BioAssay (EPA / NIEHS).
# Records with an inconclusive call do not appear. Calls of active or inactive are those of the source. How the source made its calls, unless noted: active means hit-call score of the fitted dose curve at least 0.9, where 1 is the maximum; inconclusive means response in the unintended direction; inactive means score below 0.9.
# Legend:
# [1] = biological target: Thyroid hormone receptor alpha (Rattus norvegicus) + Thyroid hormone receptor beta (Rattus norvegicus) (UniProt P18113+P63059); experiment: TOX21_TR_LUC_GH3_Antagonist_Followup: Tox21 GH3 Thyroid Hormone Receptor Antagonism Luciferase Follow-Up Assay (AID 2283942)
# Summary of the method: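 In a GH3 luciferase reporter line, test chemicals spanning 92 uM to 5nM final are co-incubated 24 h with 1.0 nM T3. Activity is expressed as relative luminescence units and analysed relative to DMSO.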
# THRA (gene 7067) = THRA (gene 7067) (UniProt P10827); experiment: TOX21_TRA_COA_Antagonist_Followup_ratio: Tox21 Thyroid Hormone Receptor alpha Antagonism through Coactivator Recruitment Follow-Up Assay, Ratio (AID 2283953)
# Summary of the method: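 We measured antagonism of T3-type coactivator recruitment using a TR-FRET ratio (emission 520 and 495 nm) between a Tb-labelled anti-GST antibody on TRα LBD (2.5 nM) and SRC-2 peptide (200 nM). Activity was scaled between DMSO and T3 wells.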
# THRB (gene 7068) = THRB (gene 7068) (UniProt P10828); experiment: TOX21_TRB_BLA_Antagonist_Followup_ratio: Tox21 Thyroid Hormone Receptor beta Antagonism Beta-lactamase (BLA) Follow-Up Assay, Ratio (AID 2283958)
# Summary of the method: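 Using charcoal-stripped 2% FBS medium, human TRβ-LBD/GAL4 reporter HEK293T cells received test compounds for 18 h. The endpoint is the cleaved-to-uncleaved substrate ratio (460/530 nm).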
# [2] = CEETOX_H295R_11DCORT_noMTC: CeeTox H295R High-throughput Steroidogenesis Assay for 11-Deoxycortisol (11DCORT), maximum tolerated concentration (MTC) filtered results only (AID 2283911; active means hit-call score of the fitted dose curve at least 0.9, where 1 is the maximum; inactive means score below 0.9); details: actives raise or lower the signal
# Summary of the method: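 Steroidogenesis was stimulated in H295R cells with 10 uM forskolin for 48 h before a 48 h chemical exposure. Secreted 11-deoxycortisol was measured by tandem mass spectrometry and fitted bidirectionally against DMSO controls.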
# [3] = CEETOX_H295R_OHPREG_noMTC: CeeTox H295R High-throughput Steroidogenesis Assay for OH-Pregnenolone (OHPREG), maximum tolerated concentration (MTC) filtered results only (AID 2283912; active means hit-call score of the fitted dose curve at least 0.9, where 1 is the maximum; inactive means score below 0.9); details: actives raise or lower the signal
# Summary of the method: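 Readout is HPLC-MS/MS quantification of 17alpha-hydroxypregnenolone released by forskolin-stimulated H295R cells over 48 h of chemical exposure, DMSO as baseline.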
# [4] = CEETOX_H295R_OHPROG_noMTC: CeeTox H295R High-throughput Steroidogenesis Assay for OH-Progesterone (OHPROG), maximum tolerated concentration (MTC) filtered results only (AID 2283914; active means hit-call score of the fitted dose curve at least 0.9, where 1 is the maximum; inactive means score below 0.9); details: actives raise or lower the signal
# Summary of the method: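 Analysis uses all tested concentrations, without maximum-tolerated-concentration screening by MTT. H295R cells, forskolin-primed (10 uM, 48 h), receive chemical for 48 h; hormone in medium measured by HPLC-MS/MS, with bidirectional curve fitting against DMSO.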
# [5] = CEETOX_H295R_CORTISOL_noMTC: CeeTox H295R High-throughput Steroidogenesis Assay for Cortisol, maximum tolerated concentration (MTC) filtered results only (AID 2283916; active means hit-call score of the fitted dose curve at least 0.9, where 1 is the maximum; inactive means score below 0.9); details: actives raise or lower the signal
# Summary of the method: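 H295R adrenal cells were pre-stimulated 48 h with 10 uM forskolin, then exposed 48 h to test chemical in 0.1% DMSO. Medium cortisol was measured by MTBE extraction and HPLC-MS/MS; bidirectional fit versus DMSO, concentrations not MTC-filtered.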
# [6] = CEETOX_H295R_CORTIC_noMTC: CeeTox H295R High-throughput Steroidogenesis Assay for Corticosterone (CORTIC), maximum tolerated concentration (MTC) filtered results only (AID 2283917; active means hit-call score of the fitted dose curve at least 0.9, where 1 is the maximum; inactive means score below 0.9); details: actives raise or lower the signal
# Summary of the method: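 Forskolin-stimulated (10 uM, 48 h) H295R cells are dosed 48 h with chemical in DMSO (0.1% final); corticosterone change is quantified by HPLC-MS/MS and fitted bidirectionally against DMSO, unfiltered for MTT-derived MTC.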
# [7] = CEETOX_H295R_DOC_noMTC: CeeTox H295R High-throughput Steroidogenesis Assay for DOC, maximum tolerated concentration (MTC) filtered results only (AID 2283918; active means hit-call score of the fitted dose curve at least 0.9, where 1 is the maximum; inactive means score below 0.9); details: actives raise or lower the signal
# Summary of the method: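 H295R cells prestimulated 48 h with 10 uM forskolin, then exposed 48 h to test chemical (0.1% DMSO final). Medium 11-deoxycorticosterone extracted with MTBE, quantified by HPLC-MS/MS; bidirectional fit versus DMSO, concentrations not MTC-filtered.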
# [8] = CEETOX_H295R_ESTRADIOL_noMTC: CeeTox H295R High-throughput Steroidogenesis Assay for Estradiol, maximum tolerated concentration (MTC) filtered results only (AID 2283919; active means hit-call score of the fitted dose curve at least 0.9, where 1 is the maximum; inactive means score below 0.9); details: actives raise or lower the signal
# Summary of the method: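 Readout: dansyl-derivatized estradiol quantified by LC-MS/MS in medium from H295R cells dosed 48 h (0.1% DMSO) following 48 h forskolin (10 uM) prestimulation. Gain or loss of signal fitted against DMSO; no MTC filtering applied.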
# [9] = CEETOX_H295R_PROG_noMTC: CeeTox H295R High-throughput Steroidogenesis Assay for Progesterone (PROG), maximum tolerated concentration (MTC) filtered results only (AID 2283920; active means hit-call score of the fitted dose curve at least 0.9, where 1 is the maximum; inactive means score below 0.9); details: actives raise or lower the signal
# Summary of the method: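 Progesterone synthesis in the human adrenal line H295R is measured by HPLC-MS/MS after 48 h chemical exposure following 48 h forskolin (10 uM) stimulation. Activity in either direction is fitted relative to DMSO.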
# [10] = CEETOX_H295R_ESTRONE_noMTC: CeeTox H295R High-throughput Steroidogenesis Assay for Estrone, maximum tolerated concentration (MTC) filtered results only (AID 2283921; active means hit-call score of the fitted dose curve at least 0.9, where 1 is the maximum; inactive means score below 0.9); details: actives raise or lower the signal
# Summary of the method: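 Estrone in spent medium, quantified by tandem MS following dansyl chloride derivatization, after 48 h chemical exposure (0.1% DMSO) of forskolin-prestimulated (10 uM, 48 h) H295R cells; concentrations not MTC-filtered, bidirectional fit against DMSO.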
# PGR (gene 5241) [11] = biological target: PGR (gene 5241) (UniProt P06401); experiment: TOX21_PR_BLA_Followup_Antagonist_ratio: Tox21 HEK293 Progesterone Receptor (PR) Antagonism Beta-lactamase Follow-Up Assay, Ratio (AID 2283934);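 further: PR-UAS-bla HEK293T cells stimulated with 1 nM R5020 agonist for 16 hr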
# Summary of the method: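 Measured in PR-UAS-bla HEK293T cells co-treated with compound and 1 nM promegestone for 16 hr; beta-lactamase ratio read after 2 h FRET substrate loading, with parallel CellTiter-Glo cytotoxicity.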
# [12] = TOX21_PR_BLA_Followup_Agonist_viability: Viability Assessment in the Tox21 HEK293 Progesterone Receptor (PR) Agonism Beta-lactamase Follow-Up Assay (AID 2283935);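 further: signal loss means lower viability so actives are cytotoxic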
# Summary of the method: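 Viability is read as CellTiter-Glo luminescence, where loss of signal indicates cytotoxicity. The cells are PR-UAS-bla HEK293T given compounds for 16 hr at 37C and 5% CO2, in the same wells used for the bla readout.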
# [13] = TOX21_PR_BLA_Followup_Antagonist_viability: Viability Assessment in the Tox21 HEK293 Progesterone Receptor (PR) Antagonism Beta-lactamase Follow-Up Assay (AID 2283936);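 further: cells exposed to compound with R5020 agonist for 16 h; hits lower the luminescence signal meaning cytotoxicity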
# Summary of the method: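 PR-UAS-bla HEK293T cells in medium with 2% charcoal-stripped FBS were treated with compounds plus R5020 for 16 hr at 37C. After the beta-lactamase read, CellTiter-Glo was added to the same wells and luminescence read after 30 min at room temperature.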
# [14] = TOX21_PR_LUC_Followup_Antagonist_viability: Viability Assessment in the Tox21 HEK293 Progesterone Receptor (PR) Antagonism Luciferase Follow-Up Assay (AID 2283940)
# Summary of the method: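 Loss of CellTiter-Glo ATP signal indicates cytotoxicity in HEK293-PR-A-luc cells grown in 10% charcoal-stripped FBS medium, seeded 3,000 per well and incubated 16 h with compound at 37C.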
# [15] = TOX21_PR_LUC_Followup_Agonist_viability: Viability Assessment in the Tox21 HEK293 Progesterone Receptor (PR) Agonism Luciferase Follow-Up Assay (AID 2283941);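 further: loss of signal means cytotoxicity so actives lower viability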
# Summary of the method: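 Seeding: HEK293-PR-A-luc, 3,000 cells/well, 5 h at 37C. Treatment: compound in DMSO, 16 h, 37C. Read: CellTiter-Glo ATP luminescence, signal loss taken as lower viability.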
# PGR (gene 5241) [16] = biological target: PGR (gene 5241) (UniProt P06401); experiment: TOX21_PR_LUC_Followup_Antagonist: Tox21 HEK293 Progesterone Receptor (PR) Antagonism Luciferase Follow-Up Assay (AID 2283938);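 further: curve fitted upward as signal gain over DMSO baseline despite antagonist label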
# Summary of the method: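 Cells are grown 5 days in charcoal-stripped-FBS assay medium, plated, left 5 h, then dosed with compound and incubated 16 h. ONE-Glo reagent is added and luminescence read after 30 min.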
# PGR (gene 5241) [17] = biological target: PGR (gene 5241) (UniProt P06401); experiment: TOX21_PR_BLA_Followup_Agonist_ratio: Tox21 HEK293 Progesterone Receptor (PR) Agonism Beta-lactamase Follow-Up Assay, Ratio (AID 2283933)
# Summary of the method: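 Ratio-based beta-lactamase reporter signal after 16 hr compound treatment of PR-UAS-bla HEK293T cells at 37C. Substrate loading lasted 2 hr at room temperature.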
# PGR (gene 5241) [18] = biological target: PGR (gene 5241) (UniProt P06401); experiment: TOX21_PR_LUC_Followup_Agonist: Tox21 HEK293 Progesterone Receptor (PR) Agonism Luciferase Follow-Up Assay (AID 2283937; active means hit-call score of the fitted dose curve at least 0.9, where 1 is the maximum; inactive means score below 0.9)
# Summary of the method: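 In HEK293 cells stably expressing PR-A with a luciferase reporter, compounds were incubated 16 h at 37C, and induced luminescence was quantified with ONE-Glo, multiplexed with cell viability.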
# THRB (gene 7068), sequence (P10828 whole entry, looked up, the tested form may be a part): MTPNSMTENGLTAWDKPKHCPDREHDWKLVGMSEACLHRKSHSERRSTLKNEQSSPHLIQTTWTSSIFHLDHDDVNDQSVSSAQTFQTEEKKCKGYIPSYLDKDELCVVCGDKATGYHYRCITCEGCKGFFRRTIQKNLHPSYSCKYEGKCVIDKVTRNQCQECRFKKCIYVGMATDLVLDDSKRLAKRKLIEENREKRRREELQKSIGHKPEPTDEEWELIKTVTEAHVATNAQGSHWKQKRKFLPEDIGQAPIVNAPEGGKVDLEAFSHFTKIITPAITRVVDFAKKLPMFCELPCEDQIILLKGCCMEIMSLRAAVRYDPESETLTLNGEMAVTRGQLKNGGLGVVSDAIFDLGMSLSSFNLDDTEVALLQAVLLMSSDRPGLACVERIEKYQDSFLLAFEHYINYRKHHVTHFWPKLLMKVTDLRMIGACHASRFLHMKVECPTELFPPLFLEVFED
# THRA (gene 7067), sequence (P10827 whole entry, looked up, the tested form may be a part): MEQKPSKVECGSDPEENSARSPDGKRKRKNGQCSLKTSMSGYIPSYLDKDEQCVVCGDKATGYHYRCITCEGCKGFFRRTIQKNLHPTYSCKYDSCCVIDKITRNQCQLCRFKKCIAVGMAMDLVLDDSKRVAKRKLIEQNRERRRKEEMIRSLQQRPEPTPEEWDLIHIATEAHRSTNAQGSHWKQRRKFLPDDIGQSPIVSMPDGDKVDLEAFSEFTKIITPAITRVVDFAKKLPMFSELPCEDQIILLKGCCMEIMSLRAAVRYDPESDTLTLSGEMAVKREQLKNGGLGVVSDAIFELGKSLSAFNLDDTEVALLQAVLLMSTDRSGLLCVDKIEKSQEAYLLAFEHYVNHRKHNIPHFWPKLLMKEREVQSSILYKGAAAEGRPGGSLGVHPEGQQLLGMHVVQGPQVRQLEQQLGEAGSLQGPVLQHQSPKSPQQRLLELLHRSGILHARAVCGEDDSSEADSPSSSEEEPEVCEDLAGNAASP
# PGR (gene 5241), sequence (P06401 whole entry, looked up): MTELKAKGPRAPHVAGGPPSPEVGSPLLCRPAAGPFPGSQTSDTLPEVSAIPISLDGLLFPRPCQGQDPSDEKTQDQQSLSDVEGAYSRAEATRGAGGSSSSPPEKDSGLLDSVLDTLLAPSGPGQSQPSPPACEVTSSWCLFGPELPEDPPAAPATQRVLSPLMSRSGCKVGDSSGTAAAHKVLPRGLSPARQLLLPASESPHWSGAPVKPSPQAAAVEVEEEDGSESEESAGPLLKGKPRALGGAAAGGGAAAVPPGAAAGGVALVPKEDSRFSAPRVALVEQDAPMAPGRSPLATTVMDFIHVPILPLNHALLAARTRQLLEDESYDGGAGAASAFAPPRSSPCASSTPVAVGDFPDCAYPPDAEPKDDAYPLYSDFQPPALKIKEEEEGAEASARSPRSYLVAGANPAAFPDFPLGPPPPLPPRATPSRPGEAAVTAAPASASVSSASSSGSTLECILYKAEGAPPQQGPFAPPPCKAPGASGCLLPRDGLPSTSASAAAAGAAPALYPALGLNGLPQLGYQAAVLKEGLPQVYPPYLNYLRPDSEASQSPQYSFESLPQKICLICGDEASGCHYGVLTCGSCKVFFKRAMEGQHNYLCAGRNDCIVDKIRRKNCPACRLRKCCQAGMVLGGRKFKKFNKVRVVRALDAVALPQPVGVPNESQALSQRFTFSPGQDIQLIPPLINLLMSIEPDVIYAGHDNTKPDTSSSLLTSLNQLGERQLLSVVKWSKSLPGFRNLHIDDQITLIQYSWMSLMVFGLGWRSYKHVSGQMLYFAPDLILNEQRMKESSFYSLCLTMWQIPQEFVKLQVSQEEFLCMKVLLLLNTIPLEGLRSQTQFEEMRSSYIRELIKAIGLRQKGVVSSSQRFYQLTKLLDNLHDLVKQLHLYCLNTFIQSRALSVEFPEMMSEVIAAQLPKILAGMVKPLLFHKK
smiles,measurement,setting,value
CO/C=C(/C(=O)OC)c1ccccc1Oc1cc(Oc2ccccc2C#N)ncn1,AC50,[1],3.91 µM (active)
same,outcome,THRA (gene 7067),inactive
same,outcome,THRB (gene 7068),inactive
CCCCOC(=O)c1ccccc1C(=O)OCCCC,outcome,[2],inactive
same,outcome,[3],inactive
same,outcome,[4],inactive
same,outcome,[5],inactive
same,outcome,[6],inactive
same,outcome,[7],inactive
same,outcome,[8],inactive
same,outcome,[9],inactive
same,outcome,[10],inactive
CCc1nn(C)c(C(=O)NCc2ccc(C(C)(C)C)cc2)c1Cl,outcome,[1],inactive
same,outcome,THRB (gene 7068),inactive
CCCCNC(=O)n1c(NC(=O)OC)nc2ccccc21,outcome,[1],inactive
same,outcome,THRA (gene 7067),inactive
same,outcome,THRB (gene 7068),inactive
CON(C)C(=O)Nc1ccc(Cl)c(Cl)c1,outcome,PGR (gene 5241) [11],inactive
same,outcome,[12],inactive
same,outcome,[13],inactive
same,outcome,[14],inactive
same,outcome,[15],inactive
CCCCC(CC)COC(=O)c1ccccc1C(=O)OCC(CC)CCCC (stereo not given),outcome,[2],inactive
same,outcome,[3],inactive
same,outcome,[4],inactive
same,outcome,[5],inactive
same,outcome,[6],inactive
same,outcome,[7],inactive
same,outcome,[8],inactive
same,outcome,[9],inactive
same,outcome,[10],inactive
CCOP(=S)(OCC)SCn1c(=O)oc2cc(Cl)ccc21,AC50,PGR (gene 5241) [11],24.9 µM (active)
same,outcome,[12],inactive
same,outcome,[13],inactive
same,AC50,PGR (gene 5241) [16],32.8 µM (active)
same,outcome,[14],inactive
COC(=O)N(OC)c1ccccc1COc1ccn(-c2ccc(Cl)cc2)n1,AC50,PGR (gene 5241) [11],7.24 µM (active)
same,outcome,[12],inactive
same,outcome,[13],inactive
same,AC50,PGR (gene 5241) [16],13.6 µM (active)
same,outcome,[14],inactive
same,outcome,[15],inactive
same,AC50,[1],1.09 µM (active)
same,outcome,THRA (gene 7067),inactive
same,AC50,THRB (gene 7068),4.01 µM (active)
N#CC(CCc1ccc(Cl)cc1)(Cn1cncn1)c1ccccc1 (stereo not given),outcome,PGR (gene 5241) [17],inactive
same,AC50,PGR (gene 5241) [11],17.8 µM (active)
same,outcome,[12],inactive
same,outcome,[13],inactive
same,outcome,PGR (gene 5241) [18],inactive
same,AC50,PGR (gene 5241) [16],22.5 µM (active)
same,outcome,[14],inactive
same,outcome,[15],inactive
OC(c1ccc(Cl)cc1)(c1cncnc1)c1ccccc1Cl (stereo not given),AC50,[2],36.7 µM (active)
same,AC50,[3],1.29 µM (active)
same,AC50,[4],31.1 µM (active)
same,AC50,[5],2.57 µM (active)
same,AC50,[6],0.203 µM (active)
same,AC50,[7],11.4 µM (active)
same,AC50,[8],9.94 µM (active)
same,AC50,[9],2.67 µM (active)
same,AC50,[10],13.9 µM (active)
COc1ccc(C(c2ccc(OC)cc2)C(Cl)(Cl)Cl)cc1,AC50,PGR (gene 5241) [11],6.48 µM (active)
same,outcome,[12],inactive
same,outcome,[13],inactive
same,AC50,PGR (gene 5241) [16],15.2 µM (active)
same,outcome,[14],inactive
COC(=O)c1ccccc1C(=O)OC,outcome,[2],inactive
same,outcome,[3],inactive
same,outcome,[4],inactive
same,outcome,[5],inactive
same,outcome,[6],inactive
same,outcome,[7],inactive
same,outcome,[8],inactive
same,outcome,[9],inactive
same,outcome,[10],inactive
CN(C)C(=S)SSC(=S)N(C)C,AC50,[1],24.3 µM (active)
same,outcome,THRA (gene 7067),inactive
same,outcome,THRB (gene 7068),inactive
C=CC1(C)OC(=O)N(c2cc(Cl)cc(Cl)c2)C1=O (stereo not given),outcome,PGR (gene 5241) [11],inactive
same,outcome,[12],inactive
same,outcome,[13],inactive
same,outcome,PGR (gene 5241) [16],inactive
same,outcome,[14],inactive
same,outcome,[15],inactive
